# Values quoted from earlier work as cited in PubChem BioAssay AID977611.
# The whole screen tested about 3,900 compounds, of which about 3,900 (100%) were called active. The limit is not given here; nearly all actives have Kd up to about 4200 µM. The set was probably picked from earlier hits. The list shows a part of the results. Numbered stars: 1 amine (or outer) side, 2 acyl side, 3 side chain; on linkers, the order of the positions; unused ones are H or OH. Starred links: 1 amine or outer side, 2 acyl side, 3 side chain; linkers in the order of their positions; H or OH if unused. Where a SMILES comes first, the peptide text is derived from it. Non-standard residues stand in square brackets, D forms with d. Square brackets hold non-standard residues; d marks the D form. Residues, ends and D or L forms follow the SMILES beside them. Peptide text beside a SMILES is read from it. [ ]: non-standard residue; d: D form. X1 = O=C([C@H](Cc1ccc(O[P+](O)(O)O)cc1)N[*:1])[*:2]; Orn(CH(NH2)2) = NC(N)NCCC[C@H](N)C(=O)O; Pro(4,5-dehydro) = O=C(O)[C@@H]1CC=CN1
# Experiment: PubChem AID 977611
# Details: PDB protein-ligand complexes, literature Kd
compound,measurement,setting,value
CC[C@H](C)[C@H](NC(=O)[C@H](CCCNC(N)N)NC(=O)[C@H](CC(N)=O)NC(=O)[C@H](Cc1ccccc1)NC(=O)[C@@H](NC(=O)[C@@H]1CCCN1C(=O)[C@H](CC(C)C)NC(=O)[C@H](CCCNC(N)N)NC(=O)[C@@H](N)CCCNC(N)N)[C@@H](C)CC)C(=O)N[C@@H](CO)C(=O)N[C@H](C(=O)N[C@@H](CO)C(=O)O)C(C)C (H-[Orn(CH(NH2)2)][Orn(CH(NH2)2)]LPIFN[Orn(CH(NH2)2)]ISVS-OH),Kd,"protein: CCR4-NOT transcription complex subunit 1, PDB entry 4j8s",2000 nM (active)
C[C@H](N)C(=O)N[C@@H](CS)C(=O)N[C@@H](CO[P+](O)(O)O)C(=O)N1CCC[C@H]1C(=O)N[C@@H](CCC(N)=O)C(=O)N[C@@H](Cc1ccccc1)C(=O)NCC(=O)O,Kd,"protein: Breast cancer type 1 susceptibility protein, PDB entry 4igk",28200 nM (active)
NC(N)NCCC[C@H](N)C(=O)N[C@@H](CO)C(=O)N[C@@H](Cc1ccccc1)C(=O)N[C@@H](CO[P+](O)(O)O)C(=O)N[C@@H](CCC(=O)O)C(=O)N1CCC[C@H]1C(=O)N[C@@H](Cc1ccccc1)C(=O)NCC(=O)O,Kd,"protein: 14-3-3 protein epsilon, PDB entry 3ual",1550 nM (active)
CSCC[C@H](NC(=O)[C@@H]1CCCN1C(=O)[C@H](CC(N)=O)NC(=O)[C@@H]1CCCN1C(=O)[C@H](Cc1cnc[nH]1)NC(=O)[C@@H](N)CC(C)C)C(=O)N[C@@H](Cc1ccc(O[P+](O)(O)O)cc1)C(=O)N[C@@H](C)C(=O)N[C@@H](CCCNC(N)N)C(=O)O (H-LHPNPM[X1]A[Orn(CH(NH2)2)]-OH),Kd,"protein: Protein Dok7(PH-PTB), PDB entry 3ml4",4700 nM (active)
CC(C)C[C@H](NC(=O)CNC(=O)[C@H](CC(N)=O)NC(=O)[C@@H](N)Cc1ccccc1)C(=O)N[C@H](C(=O)N[C@@H](CO[P+](O)(O)O)C(=O)N1CCC[C@H]1C(=O)N[C@@H](CCC(N)=O)C(=O)N[C@@H](CCCNC(N)N)C(=O)N[C@@H](CO[P+](O)(O)O)C(=O)O)[C@@H](C)O,Kd,"protein: Saccharomyces cerevisiae Skp1 and Cdc4 (263-744), PDB entry 3v7d",410 nM (active)
CC(C)[C@H](NC(=O)[C@@H]1CCCN1C(=O)[C@H](CO[P+](O)(O)O)NC(=O)[C@@H](N)CCCNC(N)N)C(=O)N[C@@H](Cc1ccccc1)C(=O)N[C@@H](CO)C(=O)O,Kd,"protein: Breast cancer type 1 susceptibility protein, PDB entry 4ifi",3340 nM (active)
CC(C)C[C@H](NC(=O)[C@H](CCCNC(N)N)NC(=O)[C@H](Cc1ccccc1)NC(=O)[C@@H](N)CC(C)C)C(=O)N[C@@H](CCCNC(N)N)C(=O)N[C@@H](Cc1c[nH]cn1)C(=O)N[C@@H](Cc1ccccc1)C(=O)N1CCC[C@H]1C(=O)N[C@@H](CS)C(=O)NCC(=O)N[C@@H](CC(N)=O)C(=O)N[C@H](C(=O)N[C@@H](CC(N)=O)C(=O)N[C@@H](Cc1ccc(O)cc1)C(=O)NCC(=O)N[C@@H](Cc1ccc(O)cc1)C(=O)N[C@@H](CCC(N)=O)C(=O)N[C@@H](CCC(N)=O)C(=O)N[C@@H](CCC(N)=O)C(=O)O)C(C)C (HELM PEPTIDE1{L.F.[NC(N)NCCC[C@H](N[*:1])C(=O)[*:2]].L.[NC(N)NCCC[C@H](N[*:1])C(=O)[*:2]].H.F.P.C.G.N.V.N.Y.G.Y.Q.Q.Q}$$$$V2.0),Kd,"protein: PTB domain of SNT-2, PDB entry 2kup",200 nM (active)
C[C@H](NC(=O)[C@H](CCC(=O)O)NC(=O)[C@@H]1CCCN1C(=O)[C@H](Cc1ccccc1)NC(=O)[C@@H](NC(=O)[C@@H]1CCCN1C(=O)[C@H](CO[P+](O)(O)O)NC(=O)[C@H](CCC(N)=O)NC(=O)[C@@H]1CCCN1)[C@@H](C)O)C(=O)NCC(=O)O,Kd,"protein: Breast cancer type 1 susceptibility protein(BRCA1), PDB entry 3coj",5200 nM (active)
CC[C@H](C)[C@H](NC(=O)[C@@H](NC(=O)[C@@H](N)CC(C)C)C(C)C)C(=O)N[C@@H](C)C(=O)NCC(=O)N[C@@H](CC(N)=O)C(=O)N1CCC[C@H]1C(=O)N[C@@H](C)C(=O)N[C@@H](Cc1ccc(O[P+](O)(O)O)cc1)C(=O)N[C@@H](CCCNC(N)N)C(=O)N[C@@H](CO)C(=O)O (H-LVIAGNPA[X1][Orn(CH(NH2)2)]S-OH),Kd,"protein: PTB domain of insulin receptor substrate-1(IRS-1), PDB entry 1irs",6000 nM (active)
CC(C)C[C@H](NC(=O)[C@H](CC(N)=O)NC(=O)[C@H](Cc1ccccc1)NC(=O)[C@@H](N)CO)C(=O)N[C@@H](C)C(=O)N1CCC[C@H]1C(=O)N[C@@H](CC(C)C)C(=O)NCC(=O)N[C@@H](CCCNC(N)N)C(=O)N[C@@H](CCCNC(N)N)C(=O)N[C@@H](CCCNC(N)N)C(=O)N[C@H](C(=O)N[C@@H](CCC(N)=O)C(=O)N[C@@H](CO)C(=O)N[C@@H](CCC(N)=O)C(=O)O)C(C)C (H-SFNLAPLG[Orn(CH(NH2)2)][Orn(CH(NH2)2)][Orn(CH(NH2)2)]VQSQ-OH),Kd,"protein: Telomeric repeat-binding factor 2(TRF2 TRFH domain), PDB entry 3bu8",120 nM (active)
"CC(C)C[C@H](NC(=O)[C@H](CC(C)C)NC(=O)[C@H](CCC(=O)O)NC(=O)[C@@H]1CC=CN1C(=O)[C@H](C)NC(=O)[C@@H]1CCCN1)C(=O)NCC(=O)O (H-PA[Pro(4,5-dehydro)]ELLG-OH)",Kd,"protein: anti-hinge rabbit antibody 2095-2, PDB entry 4o4y",15.5 nM (active)
C[C@H]1O[C@H](O[C@H]2[C@H](O)[C@@H](O)[C@@H](O[C@H]3[C@H](O)[C@@H](O)[C@@H](O)O[C@@H]3CO)O[C@@H]2CO)[C@H](O)[C@@H](O)[C@@H]1N[C@H]1CC(CO)[C@@H](O)[C@H](O)[C@H]1O (stereo not given in full),Kd,"protein: Carbohydrate ABC transporter substrate-binding protein, CUT1 family (TC 3.A.1.1.-) EUR_01830, PDB entry 4uac",288 nM (active)
C[C@@H]1O[C@@H](O)[C@H](O)[C@H](O)[C@H]1O[C@H]1O[C@H](CO)[C@@H](O)[C@H](O[C@H]2O[C@H](C)[C@@H](O)C[C@H]2O)[C@@H]1O[C@H]1O[C@H](CO)[C@H](O)[C@H](O[C@@H]2O[C@@H](C)[C@H](O[C@H]3O[C@H](CO)[C@@H](O)[C@H](O[C@H]4O[C@H](C)[C@@H](O)C[C@H]4O)[C@@H]3O[C@H]3O[C@H](CO)[C@H](O)[C@H](O)[C@H]3O)[C@@H](O)[C@H]2O)[C@H]1O,Kd,"protein: Bifunctional tail protein, PDB entry 3th0",75800 nM (active)
OC[C@H]1O[C@H](O[C@H]2[C@H](O)[C@@H](O)[C@@H](O[C@H]3[C@H](O)[C@@H](O)[C@@H](O[C@H]4[C@H](O)[C@@H](O)[C@@H](O)O[C@@H]4CO)O[C@@H]3CO)O[C@@H]2CO)[C@H](O)[C@@H](O)[C@@H]1O,Kd,"protein: Outer membrane protein SusF, PDB entry 4fe9",990000 nM (active)
O=C1O[C@H](CO)[C@@H](O[C@@H]2O[C@H](CO)[C@@H](O)[C@H](O)[C@@H]2O)[C@H](O)[C@@H]1O,Kd,"protein: ABC transporter substrate-binding protein MnBP3, PDB entry 4pft",2.3 nM (active)
